Common to all, as to settings: concentration: 1 μM, replicates: in singlicate; n = 1
Assay [1] has as its system ULK3.
For assay [2], the system named is T1, VEGFR2.
T1 construct: gene KDR

Assay [3] relates to T2, VPS34.
T2 construct: gene PIK3C3

In assay [4] the test system is VRK2.
Assay [5] relates to WEE1.
Assay [6] has as its system WEE2.
Assay [7] deals with WNK1.
Assay [8] concerns WNK2.
Assay [9] has as its system WNK3.
Assay [10] deals with WNK4.
The test system of assay [11] is T3, YANK1.
T3 construct: gene STK32A

In assay [12] the test system is T4, YANK2.
T4 construct: gene STK32B

For assay [13], the system named is T5, YANK3.
T5 construct: gene STK32C

Assay [14] relates to T6, YES.
T6 construct: gene YES1

Assay [15] concerns T7, YSK1.
T7 construct: gene STK25

Assay [16] has as its system T8, YSK4.
T8 construct: gene MAP3K19

Assay [17] concerns ZAK.
Assay [18] has as its system ZAP70.
In assay [19] the test system is T9, p38-alpha.
T9 construct: gene MAPK14

Assay [20] concerns T10, p38-beta.
T10 construct: gene MAPK11
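Also: KINOMEscan kinase panel screen.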

With `Cc1cccc(-c2cc(-c3c[nH]nc3-c3ccccn3)ccn2)c1` [GW679395], the “%Inh” value in [1] is given as 5%; in [2], 0%; in assay [3] it was 0%; in assay [4], 26%; in assay [5], 13%; in assay [6], 1%. Besides, the “%Inh” value in [7] is 11%; in [8], 22%; in assay [9], 36%; in assay [10], 38%; in assay [11] it was 0%; in assay [12], 0%. The “%Inh” value stood at 15% in [13]; 29% in assay [14]; 0% in assay [15]; 36% in assay [16]; 0% in assay [17]; 0% in [18]. Also, the “%Inh” value in [19] was 47%; in assay [20], 0%.

Regarding `O=C(Nc1ccc2c(c1)OCO2)NC1CCN(c2ccnc(NCc3ccc(F)cc3)n2)CC1` [GSK1379859], the “%Inh” value in assay [1] is on record as 0%; in [2] it was 0%; in assay [3] it was 7%; in [4] it was 0%; in assay [5], 12%; in [6], 0%. Further, the “%Inh” value was determined as 0% in [7]; 0% in assay [8]; 0% in assay [9]; 13% in assay [10]; 11% in assay [11]; 0% in assay [12]. Also, the “%Inh” value stood at 0% in [13]; 9% in assay [14]; 0% in assay [15]; 0% in assay [16]; 0% in assay [17]; 0% in [18]. Moreover, the “%Inh” value in assay [19] and in assay [20] was 0% each time.

On to `Nc1ncnc2c1ncn2-c1cccc2ccccc12` [SKF-97184], for which the “%Inh” value in [1] worked out at 30%; in assay [2], 0%; in [3], 56%; in [4], 29%; in assay [5], 0%; in assay [6], 0%. Besides, the “%Inh” value was found to be 15% in assay [7]; 0% in assay [8]; 29% in [9]; 15% in assay [10]; 0% in [11]; 80% in assay [12]. Further, the “%Inh” value in assay [13] is 4%; in assay [14], 0%; in [15] it was 12%; in assay [16], 23%; in assay [17] it was 0%; in [18], 37%. In addition, the “%Inh” value in assay [19] and in assay [20] was 0% throughout.

For `COc1cc2ncn(-c3cc(OCCCc4ccccc4)c(C(N)=O)s3)c2cc1OC` [GSK205189], the “%Inh” value in assay [1] is reported as 3%; in [2] it was 0%; in assay [3], 0%; in assay [4], 0%; in [5], 12%; in assay [6] it was 4%. For the same compound, the “%Inh” value turned out to be 0% in [7]; 8% in assay [8]; 0% in assay [9]; 0% in assay [10]; 0% in [11]; 0% in assay [12]. Besides, the “%Inh” value in assay [13] turned out to be 19%; in assay [14], 0%; in assay [15], 0%; in assay [16], 0%; in assay [17], 0%; in assay [18], 0%. Moreover, the “%Inh” value in assay [19] and in assay [20] was 0% each time.

In the case of `Nc1ncnc2c1ncn2-c1ccc(Cl)cc1` [AH2635], the “%Inh” value in [1] worked out at 2%; in assay [2], 0%; in assay [3] it was 0%; in assay [4], 15%; in assay [5], 0%; in [6] it was 11%. In addition, the “%Inh” value was found to be 0% in [7]; 0% in assay [8]; 34% in assay [9]; 32% in assay [10]; 0% in assay [11]; 0% in assay [12]. Also, the “%Inh” value in assay [13] was found to be 0%; in assay [14], 0%; in assay [15], 0%; in assay [16], 27%; in [17] it was 0%; in assay [18], 0%. The “%Inh” value worked out at 32% in assay [19] and 0% in assay [20].

In the case of `Cc1nnc(-c2ccc3ncn(-c4ccc(S(C)=O)cc4)c3c2)o1` (centres unmarked), the “%Inh” value in [1] is 0%; in assay [2], 3%; in [3] it was 15%; in assay [4], 0%; in assay [5], 0%; in assay [6] it was 21%. The “%Inh” value in [7], in [8], in [9], in [10], in assay [11] and in [12] was 0% in each case. Moreover, the “%Inh” value in assay [13] is recorded as 4%; in [14], 7%; in assay [15], 0%; in assay [16] it was 21%; in [17], 12%; in assay [18], 0%. Further, the “%Inh” value turned out to be 0% in assay [19] and 13% in assay [20].

For the compound `COc1ccc(-c2cc3c(C)nc(N)nc3n([C@H]3CC[C@H](O)CC3)c2=O)cn1`, the “%Inh” value in assay [1], in assay [2], in [3], in assay [4], in [5] and in assay [6] was 0% in each case. In addition, the “%Inh” value in assay [7] amounted to 0%; in assay [8], 0%; in assay [9] it was 0%; in [10] it was 18%; in assay [11], 0%; in [12] it was 0%. The “%Inh” value in assay [13], in assay [14], in assay [15], in assay [16], in assay [17] and in assay [18] was 0% throughout. In addition, the “%Inh” value in [19] and in assay [20] was 0% in each case.

The record behind these values is paper PMC5540273 (PLoS ONE, 2017).
